PubChem BioAssay AID689 (Sanford-Burnham Center for Chemical Genomics, 2007)
Out of some 62,000 compounds screened, about 80 (0.1%) were called active. How the calls were made is not given here. A selection follows. Entries with a potency or affinity are not part of this list.

Target: Ephrin type-A receptor 4 (Mus musculus) (UniProt Q03137)
Assay: EphA4 ligand-binding antagonists – biochemical, colorimetric, mouse EphA4, primary screen (AID 689)
Conditions: EphA4-AP binding to KYL peptide, pNPP A405, at 10 µM, hits give high values

Ephrin type-A receptor 4 (Mus musculus), sequence (Q03137 whole entry, looked up): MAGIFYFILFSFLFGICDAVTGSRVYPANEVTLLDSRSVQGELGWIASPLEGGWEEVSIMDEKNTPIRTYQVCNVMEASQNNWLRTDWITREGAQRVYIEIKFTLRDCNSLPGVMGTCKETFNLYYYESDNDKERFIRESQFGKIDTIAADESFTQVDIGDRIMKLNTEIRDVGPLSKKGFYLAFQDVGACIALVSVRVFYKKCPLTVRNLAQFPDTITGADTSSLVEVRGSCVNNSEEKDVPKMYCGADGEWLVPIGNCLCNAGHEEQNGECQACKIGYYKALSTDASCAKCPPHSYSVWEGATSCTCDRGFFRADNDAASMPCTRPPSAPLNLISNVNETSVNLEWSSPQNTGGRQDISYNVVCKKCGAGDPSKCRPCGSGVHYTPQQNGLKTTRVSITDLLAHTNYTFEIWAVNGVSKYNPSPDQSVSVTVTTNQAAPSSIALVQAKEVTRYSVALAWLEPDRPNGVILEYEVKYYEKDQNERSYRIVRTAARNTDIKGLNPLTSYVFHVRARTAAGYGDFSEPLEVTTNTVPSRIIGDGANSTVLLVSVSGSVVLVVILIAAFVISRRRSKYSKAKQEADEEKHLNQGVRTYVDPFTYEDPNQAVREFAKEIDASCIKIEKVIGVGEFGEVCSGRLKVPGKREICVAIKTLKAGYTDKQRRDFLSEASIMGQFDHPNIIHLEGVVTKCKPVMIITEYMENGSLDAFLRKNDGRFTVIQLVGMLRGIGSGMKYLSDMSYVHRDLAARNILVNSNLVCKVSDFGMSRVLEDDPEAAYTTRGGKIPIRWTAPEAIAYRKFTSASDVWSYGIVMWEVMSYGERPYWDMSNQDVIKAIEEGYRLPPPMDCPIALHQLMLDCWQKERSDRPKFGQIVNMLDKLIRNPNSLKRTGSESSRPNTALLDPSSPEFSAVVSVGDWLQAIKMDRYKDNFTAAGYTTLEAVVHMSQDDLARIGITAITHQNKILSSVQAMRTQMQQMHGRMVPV

inhibition, inactive:
O=c1oc2ccccc2c(O)c1/C=N/c1ccccn1 -4.8%, Oc1c(/C=N/c2ncn[nH]2)ccc2ccccc12 -0.6%, Cc1ccc(CNC(=O)C2CCCCC2C(=O)O)cc1 (stereo not drawn) -8.9%, COc1cc(C(=O)Nc2c(-c3ccccc3)c3cc(Br)ccc3[nH]c2=O)cc(OC)c1OC -0.5% [this sample at 5 µg/mL], COc1ccc(OC)c(NC(=O)Cn2c(-c3ccc(Cl)cc3)noc2=O)c1 -3.5%, CCCC(=O)N1CCN(c2ccc(NC(=O)c3ccccc3)cc2)CC1 -0.5%, COc1ccc(NC(=O)CN2C(=O)C(C)Oc3ccccc32)cc1 (stereo not drawn) -3%, O=CNCCCc1nc2ccccc2n1Cc1ccccc1 7.7%, O=[N+]([O-])c1cccc(S(=O)(=O)N2CCOCC2)c1 2.9% [this sample at 5 µg/mL], CCn1c2ccccc2c2nc3cc(S(=O)(=O)N4CCOCC4)ccc3nc21 32.3%, COc1ccc(CCNC(=O)c2ccc3nc(-c4ccco4)c(-c4ccco4)nc3c2)cc1OC 24.1%, O=C(NC1CCCC1)c1ccc2nc(-c3ccco3)c(-c3ccco3)nc2c1 18.8%, O=C(NCc1ccccc1)c1ccc2nccnc2c1 -12.5%, O=C(NCc1ccccc1)c1cccc(NC(=O)c2ccco2)c1 -2.1%, CCOC(=O)N1CCC(NC(=O)c2cc(C)c3c(C)nn(-c4ccccc4)c3n2)CC1 -3.2%, COc1c(Cl)cc(C(=O)Nc2cccc3ccccc23)cc1Cl -13.9% [this sample at 5 µg/mL], CCc1nc(SCc2nc3ccccc3[nH]2)c2oc3ccccc3c2n1 12.7%, Cc1sc(NC(=O)CN(C)C2CCCCC2)nc1-c1ccc2c(c1)CCN2S(=O)(=O)c1ccccc1 -7%, O=C(Cc1ccc(F)cc1)Nc1ccccc1Br -10% [this sample at 5 µg/mL], CCOC(=O)c1c(C)oc2ccc(OC(=O)c3ccccc3OC)cc12 -1% [this sample at 5 µg/mL], CCOC(=O)c1cc(OC(=O)c2ccccc2)n(-c2ccccc2)n1 0.3%, Cc1onc(-c2ccccc2Cl)c1C(=O)Nc1ccccc1N1CCOCC1 4%, Cc1nn(-c2ccc(Cl)cc2)c2sc(C(=O)N3CCN(C(=O)c4ccco4)CC3)cc12 -24.1%, CCCCc1nnc(SCc2ccc(OCC)cc2)n1N -2.2%, COc1cc2[nH]c3c(N4CCC(C(N)=O)CC4)ncnc3c2cc1OC -14.4%, CSc1nc(N2CCN(CCO)CC2)c2sc3nc(-c4ccco4)c4c(c3c2n1)CCC4 -2.2%, CCSc1ncnc2c1sc1nc(-c3ccco3)c3c(c12)CC(C)(C)OC3 -1.2%, CSc1nc(N(C)CCO)c2sc3nc(-c4ccco4)c4c(c3c2n1)CCC4 46.9%, CSc1nc(NCc2ccco2)c2sc3nc(C(C)C)c4c(c3c2n1)CC(C)(C)OC4 -8.5%, COC(=O)c1c(C)oc2ccc(OCc3ccccc3Br)cc12 -1.2% [this sample at 5 µg/mL], CC1CCN(c2cc(N3CCOCC3)c([N+](=O)[O-])cc2F)CC1 17.1%, CCCn1nc(NS(=O)(=O)c2ccccc2)c2cc3ccccc3nc21 -10.6%, CCCCCn1c(N)c(C#N)c2nc3ccccc3nc21 0.7%, CCCCCn1c2nc3ccccc3nc2c2c(=O)n(CC(C)C)cnc21 -9.1%, c1ccc(-c2nc(-n3nc4ccccc4n3)nc3ccccc23)cc1 -3.4%, Cn1nc(-c2ccccc2)c2nc3ccccc3nc21 45.4%, CCCn1cnc2c(c1=O)c1nc3ccccc3nc1n2CCc1ccccc1 -9.5%, CCCCn1c2nc3ccccc3nc2c2c(=O)n(CCC)cnc21 -2.2%, CCCCn1c2nc3ccccc3nc2c2c(=O)n(C(C)CC)cnc21 (stereo not drawn) 0.6%, COc1cc(NC(=O)c2cnn3c2NC(c2ccc(Br)cc2)CC3C(F)(F)F)cc(OC)c1OC (stereo not drawn) -4.6% [this sample at 5 µg/mL], COc1ccc(-c2c(C(C)=O)c(C)nc3sc4c(c23)NC(c2ccccc2)NC4=O)cc1 (stereo not drawn) -23.5%, CC1(C)CC(=O)C2=C(C1)N(Cc1ccco1)C(=O)NC2(C(F)(F)F)C(F)(F)F -8.1%, Oc1ccc(N2CCN(c3ncnc4sc5c(c34)CCC5)CC2)cc1 -17.1%, COc1ccccc1CNC(=O)c1oc2ccc(S(=O)(=O)N3CCCC3)cc2c1C 2.1%, Cc1[nH]n(CCC#N)c(=O)c1CC(=O)N1CCN(c2ccccc2)CC1 -10.6%, O=C(Nc1ccc2nn(-c3ccccc3)nc2c1)c1ccc(Cl)c([N+](=O)[O-])c1 -18.3% [this sample at 5 µg/mL], CCOC(=O)C(C)(C)C(=O)C(C)(C)C(O)c1ccccn1 (stereo not drawn) -7.7%, CC(C)Cn1c(N)c(C(=O)CSc2nnnn2C)c(=O)n(C)c1=O -12%, Cc1cc2ccccc2n1CCNC(=O)C1CCCC1 0.5%, Cc1ccc(S(=O)(=O)NCCn2c(C)cc3ccccc32)cc1 13.5%, CCOc1ccc(NS(=O)(=O)c2ccc(OC)c(C)c2)cc1 -20.6%, O=C(Nc1nc(-c2ccccc2)c(-c2ccccc2)s1)c1ccc(S(=O)(=O)N2CCCC2)cc1 8.7% [this sample at 5 µg/mL], Cc1ocnc1C(=O)Nc1ccc(Cl)cc1 -10.1%, CC(=O)C12c3ccccc3C(c3ccccc31)C1C(=O)NC(=O)C12 (stereo not drawn) -14.2% [this sample at 5 µg/mL], CCOc1ccc(N(CC(=O)Nc2ccc(Br)cc2)S(=O)(=O)c2ccc(SC)cc2)cc1 -3.8% [this sample at 5 µg/mL], Cc1cc(C)n2nc(SC3CCCCN(C(=O)c4ccc(F)cc4)C3=O)nc2n1 (stereo not drawn) -9.7%, Cc1nn2cc(-c3ccccc3)nc2s1 -24.1%, c1ccc(-c2cn3nc4c(nc3n2)CCCC4)cc1 5.2%, Cc1cc(=O)[nH]c(SCCOc2ccccc2C)n1 -0.8% [this sample at 5 µg/mL], CC1CC(C)CN(C(=O)CSc2nnc(-c3ccc(F)cc3)o2)C1 (stereo not drawn) 8.1%, Cc1ccc(NC(=O)/C(=C\c2ccc([N+](=O)[O-])cc2)NC(=O)c2ccccc2)cc1 -12.9%, Cc1ccc(C(=O)N/C(=C\c2ccc([N+](=O)[O-])cc2)C(=O)NCCc2ccccc2)cc1 1.8%, COc1ccc(NC(=O)/C=C/c2ccccc2Cl)c([N+](=O)[O-])c1 -10.9% [this sample at 5 µg/mL], CC1=N/C(=C\c2ccc([N+](=O)[O-])cc2)C(=O)N1c1ccc(Br)c(C)c1 40.9%, CC1=N/C(=C\c2ccc([N+](=O)[O-])cc2)C(=O)N1c1ccc(Cl)cc1 22.2%, O=C(COc1ccccc1)Nc1ccc(S(=O)(=O)N2CCOCC2)cc1 5.4%, C=C(C)Cn1c(COc2ccccc2)nnc1SCC(=O)O 1.1%, O=C(/C(=C/c1ccccc1[N+](=O)[O-])c1nc2ccccc2[nH]1)c1ccccc1 9% [this sample at 5 µg/mL], CN1C(=O)C(=Cc2ccc(-c3ccc(Cl)c(C(=O)O)c3)o2)C(=O)N(C)C1=O 12.8% [this sample at 5 µg/mL], O=C1NC(=O)N(c2ccc(Cl)cc2)C(=O)/C1=C/c1ccc(-c2ccc(Cl)c(C(=O)O)c2)o1 -6.4% [this sample at 5 µg/mL], CCOC(=O)c1cc(-c2ccc(C=C3C(=O)N(C)C(=O)N(C)C3=O)o2)ccc1Cl 11% [this sample at 5 µg/mL], Cc1ccc(N2C(=O)/C(=C\c3ccc(-c4ccc(Cl)c(C(=O)O)c4)o3)C(=O)NC2=S)cc1 -13.7% [this sample at 5 µg/mL], COc1ccc(/C=C/C(=O)Nc2cccc([N+](=O)[O-])c2)cc1Br 1.9% [this sample at 5 µg/mL], COC(=O)c1cccc(NC(=O)COC(=O)CSc2nc(C)cc(C)n2)c1 -9.9%, Cn1c(SCCOc2ccc(Cl)cc2)nnc1-c1ccncc1 13%, Cc1ccc(CNc2oc(C)nc2C#N)cc1 -0.9%, O=C(NCCOc1ccccc1F)c1cccc2ccccc12 -0.6% [this sample at 5 µg/mL], COC(=O)c1ccc(Cn2cnc3c(cnn3-c3ccc(F)cc3)c2=O)o1 9.4%, Cc1sc(NC(=O)CSc2nnc(C)c(=O)[nH]2)c(C#N)c1C -25.1%, Cc1ccc(/C=C/C2=Cc3c(sc(NC(=O)CSc4n[nH]c(N)n4)c3C#N)C(C)(C)C2)o1 44.8%, Cc1ccc(OCc2nnc(SCC(=O)Nc3sc(C)c(C)c3C#N)n2C)cc1 -5.2%, CCOc1ccc(NC(=O)CSc2nc(C)c3c(c2C#N)CCCC3)cc1 -14.6%, COc1cc(C2N(c3ccc(Cl)c(Cl)c3)C(=O)C3CCCN32)cc(OC)c1OC (stereo not drawn) -1.5%
